Out of some 360,000 compounds screened, about 2,000 (0.56%) were called active. Another 2% or so got no clear call; they are omitted. Only a selection was taken, and actives are over-represented in it overall. Unmarked numbers belong to inactive results. Cut-off read from the data, not from the text of the source: active = activity change below about -65%; inconclusive = mostly about -30% to -63%; inactive = weaker than that.
Each compound was assayed against Homeobox protein SIX1 (Homo sapiens) + Protein phosphatase EYA2 (Homo sapiens) (UniProt Q15475+O00167) (assay: qHTS Assay for Inhibitors of the Six1/Eya2 Interaction). Conditions: AlphaScreen GST-Six1/His-Eya2 binding, biochemical; active compounds read low.
Sequence of Homeobox protein SIX1 (Homo sapiens) + Protein phosphatase EYA2 (Homo sapiens) (O00167 whole entry, looked up): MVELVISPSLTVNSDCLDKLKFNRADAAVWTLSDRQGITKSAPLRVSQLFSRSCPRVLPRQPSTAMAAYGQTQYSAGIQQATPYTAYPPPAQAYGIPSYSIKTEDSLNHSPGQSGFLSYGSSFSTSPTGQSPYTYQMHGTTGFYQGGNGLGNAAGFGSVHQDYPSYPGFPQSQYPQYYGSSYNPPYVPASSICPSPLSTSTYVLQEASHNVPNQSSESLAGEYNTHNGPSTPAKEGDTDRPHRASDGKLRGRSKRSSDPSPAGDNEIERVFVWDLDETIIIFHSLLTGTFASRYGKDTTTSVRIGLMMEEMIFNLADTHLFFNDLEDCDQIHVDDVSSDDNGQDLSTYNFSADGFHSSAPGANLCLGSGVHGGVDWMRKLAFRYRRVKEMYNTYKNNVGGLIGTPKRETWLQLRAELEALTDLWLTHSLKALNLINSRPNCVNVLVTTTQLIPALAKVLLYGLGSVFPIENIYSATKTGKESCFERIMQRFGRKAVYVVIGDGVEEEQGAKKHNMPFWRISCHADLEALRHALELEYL
Sequence of Homeobox protein SIX1 (Homo sapiens) + Protein phosphatase EYA2 (Homo sapiens) (Q15475 whole entry, looked up): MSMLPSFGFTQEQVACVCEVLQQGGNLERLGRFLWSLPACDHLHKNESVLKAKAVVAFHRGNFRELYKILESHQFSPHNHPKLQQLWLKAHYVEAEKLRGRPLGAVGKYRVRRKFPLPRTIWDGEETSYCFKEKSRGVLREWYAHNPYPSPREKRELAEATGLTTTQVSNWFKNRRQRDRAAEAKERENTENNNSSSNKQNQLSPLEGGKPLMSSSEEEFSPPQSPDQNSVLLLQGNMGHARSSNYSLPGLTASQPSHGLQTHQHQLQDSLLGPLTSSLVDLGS
Summary of the method: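 Six1/Eya2 binding was read as AlphaScreen signal after compounds were pinned into GST-Six1 plus His-tagged Eya2 (5X stock 250/500 nM) in pH 8.0 Tris/NaCl/TCEP buffer, beads added, then incubated 1 h, 37 C, dark.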
In the case of `Cc1cccc(C)c1NC(=O)C(c1cccc(F)c1)N1CCN(C)CC1` (stereo not given), the activity change is reported as 1.36%.
In the case of `Cc1ccc(NC(=O)CSc2nn3c(=O)c(C)nnc3s2)cc1Cl`, the activity change is reported as -81.7% (active).
For `CC(C)Sc1ncnc2c1cnn2-c1ccccc1`, the activity change was 16.7%.
Compound `Nc1nnnn1/N=C/c1cccc(Br)c1` has an activity change of -1.52%.
`CC(C)CCNC(=O)C(C)N(C(=O)Cn1nnc(-c2ccc(F)cc2)n1)C1CCCC1` (stereo not given) showed an activity change of 4.65%.
In the case of `O=S(=O)(NCCc1ccc(F)cc1)c1cccc2cccnc12`, the activity change is reported as -7.51%.
`CCc1c(-c2ccc(F)cc2)ncn1Cc1cccc(-c2ccccc2)c1` was tested, and the activity change was -29.6%.
With `CCOc1cc(N2CCOCC2)c(OCC)cc1NC(=O)c1ccc(C)s1` the activity change was -7.09%.
In the case of `O=C(Oc1cccnc1)c1cc2ccccc2oc1=O`, the activity change is reported as -76% (active).
In the case of `CC1(C)NC(=O)N(CC(=O)Nc2ccc(-c3ccccc3)cc2)C1=O`, the activity change is reported as 5.24%.
`Cc1ccc(-c2ccc(C3=CC(=O)CC(C)(C)C3=O)cc2)cc1` showed an activity change of -1.02%.
`O=C(C(=O)N1CCC(c2ccccc2)CC1)c1ccccc1` was tested, and the activity change was -2.34%.
`Cc1ccc(/C=N/NC(=O)CSc2nc3ccccc3o2)cc1` was tested, and the activity change was -87.1% (active).
In the case of `O=C(COc1ccc(Cl)cc1)NCc1nnc(SCC(=O)NCC2CCCO2)o1` (stereo not given), the activity change is reported as 17.7%.
`O=C(c1ncn2c1c(=O)[nH]c1ccccc12)N1CCc2ccccc2C1` was tested, and the activity change was -3.9%.
`CCOc1cc(/C=N/NC(=O)c2cccc(S(=O)(=O)N3CCOCC3)c2)ccc1OCC(=O)N(C)C` gave an activity change of -8.33%.
`CC1CCN(S(=O)(=O)c2ccc3[nH]c(=O)ccc3c2)CC1` gave an activity change of -0.516%.
`O=C(NCCN1C(=O)C2C3C=CC(C3)C2C1=O)Nc1ccccn1` (stereo not given) showed an activity change of 2.02%.
Work on `COc1ccc(N(CCC#N)S(=O)(=O)c2ccc(Cl)cc2)cc1` yielded an activity change of 3.78%.
Compound `S=c1nc2ccccc2c2nc(-c3cccnc3)[nH]n12` has an activity change of -8.27%.
`Cn1cnc(S(=O)(=O)N2C[C@@H](O)COC[C@@H]3O[C@H](CC(=O)NC4CCC4)CC[C@H]32)c1` gave an activity change of -0.831%.
For `CCOC(=O)[C@]12CCCC=C1N(CCC1=CCCCC1)C(=O)[C@H](CC(=O)NCCCCc1ccccc1)C2`, the activity change was -0.886%.
`CSCCC(C(=O)NC(C)(C)C)n1c(-c2ccccc2)nc2ccccc21` (stereo not given) gave an activity change of 7.41%.
Work on `COc1cccc(CNC(=O)C2CCN(S(=O)(=O)c3cccc4cccnc34)CC2)c1` yielded an activity change of -4.19%.
In the case of `Cc1ccccc1CN1C(=O)CSCC1(C)C(=O)Nc1c(C)cccc1C` (stereo not given), the activity change is reported as -3.18%.
`S=C(NN=Cc1ccccn1)Nc1ccccn1` was tested, and the activity change was -91.9% (active).
In the case of `Cn1c(N)c(C(=O)COC(=O)COc2ccc(Cl)cc2)c(=O)n(C)c1=O`, the activity change is reported as -10.5%.
`Cc1[nH]nc(SCC(=O)NCC(C)C)c1[N+](=O)[O-]` showed an activity change of 3.57%.
In the case of `COc1ccc2c(c1)N(C)/C(=C1/SC(=S)N(NC(C)=O)C1=O)S2`, the activity change is reported as -8.77%.
`CCOc1cccc2c1OC1(CCCCC1)N1N=C(c3cccnc3)CC21` (stereo not given) was tested, and the activity change was -13.8%.
In the case of `O=[N+]([O-])c1ccc(C=Nc2ccc(Cl)cc2Cl)s1`, the activity change is reported as -73.2% (active).
`COc1ccc2c(c1)c(C(=O)N/N=C/c1cccs1)c(C)n2C` gave an activity change of -4.11%.
For `CCOc1cccc(/C=N/N2C(=O)CSC2=S)c1O`, the activity change was -92.8% (active).
Compound `CCN(CC)c1ccc(NC(=O)c2ccc(Cl)nc2)cc1` has an activity change of -10.4%.
Compound `COc1ccc(N2c3ccccc3CN(Cc3ccccc3)[C@@H](C)[C@H]2Cc2ccc(-c3ccccc3)cc2)cc1` has an activity change of -12.3%.
Work on `COC(=O)C[C@@H]1C=C[C@@H](NS(=O)(=O)c2cccc(OC)c2)[C@@H](CO)O1` yielded an activity change of -2.42%.
`O=C(COc1ccccc1)Nc1nonc1NC(=O)COc1ccccc1` gave an activity change of -6.13%.
Compound `COc1ccccc1NC(=O)COC(=O)COc1ccccc1F` has an activity change of 6.13%.
In the case of `Nc1nc2ncccn2c1-c1ccccc1`, the activity change is reported as 3.63%.
`Cc1ccc(/C=C/C(=O)OCC(=O)Nc2cccnc2Cl)cc1` showed an activity change of -0.924%.
For `CNc1ccc(NC(C)=O)cc1[N+](=O)[O-]`, the activity change was -0.656%.
In the case of `COCCCn1cc(CN2CC(N(C)C)CS2(=O)=O)nn1` (stereo not given), the activity change is reported as 15.9%.
For `Oc1ccc(/C=N/Nc2nc(-c3ccccc3F)nc3ccccc23)c(O)c1`, the activity change was -71.7% (active).
With `CC(=NNC(=O)c1ccc2nc[nH]c2c1)c1ccc(Br)cc1` the activity change was 0.936%.
With `CCOC(=O)c1ccc(N/C(=N/S(=O)(=O)c2ccccc2)c2ccccc2)cc1` the activity change was -27.6%.
Work on `NC(=O)C1CCN(C(=O)COc2cccc3cccnc23)CC1` yielded an activity change of 8.87%.
For `C[C@H](NC(=O)[C@@H]1CCCN1C(=O)[C@@H]1CCCN1C(=O)c1ccccc1)c1ccccc1`, the activity change was 0.523%.
In the case of `Cc1ccc(NC(=O)CSc2nnc(CNC(=O)c3ccccc3F)o2)cc1Cl`, the activity change is reported as 8.8%.
`Cc1ccc(S(=O)(=O)N(CC(=O)N/N=C/c2ccc(F)cc2)c2cccc3cccnc23)cc1` was tested, and the activity change was -0.495%.
In the case of `Oc1cccc(/C=N/Nc2ccc(Cl)nn2)c1O`, the activity change is reported as -85.5% (active).
Compound `O=C(NCCN1CCOCC1)Nc1cccc(Cl)c1` has an activity change of 3.67%.
`O=C1NC[C@H](Cc2ccc(O)cc2)N(C[C@@H]2CCCN2C[C@H](Cc2ccccc2)N2C[C@H](Cc3ccccc3)N(CC3CCCCC3)C(=O)C2=O)C1=O` gave an activity change of 9.57%.
`CCOC(CNC(=O)C1CCN(S(=O)(=O)c2ccc3nc4c(c(C(=O)O)c3c2)CC(C)CC4)CC1)OCC` (stereo not given) gave an activity change of -16.3%.
In the case of `O=c1[nH]c2ccccc2n2c(-c3ccccc3)nnc12`, the activity change is reported as -65.3% (active).
`O=C(NCCc1ccco1)c1nn(Cc2ccccc2)c(=O)c2ccccc12` was tested, and the activity change was -4.25%.
In the case of `CC(NC(=O)c1ccco1)C(=O)Nc1nc(-c2ccccn2)cs1` (stereo not given), the activity change is reported as -83.1% (active).
Compound `CCC(C)CN1C(=O)CN(S(C)(=O)=O)CC1(C)C(=O)Nc1ccc2c(c1)OCCO2` (stereo not given) has an activity change of 16.6%.
`CC[C@]1(c2ccccc2OC)C(=O)N(C(=O)OC)N1C(=O)OC` gave an activity change of -0.457%.
Compound `COc1ccc(C(=O)NNC(=O)c2cc(C)[nH]n2)cc1` has an activity change of 1.78%.
`CCOc1ccc(C(CCc2ccccc2)NC(=O)c2ccc(OC)c(OC)c2)cc1OCC` (stereo not given) was tested, and the activity change was -5.59%.
For `Oc1ccc2nc(Cc3ccccc3)[nH]c2c1`, the activity change was -2.17%.
For `COc1ccc(OC)c(CN2C(=O)CCC2(C)c2nnnn2Cc2ccccc2)c1` (stereo not given), the activity change was 0.523%.
Work on `CCCNC(=O)C[C@@H]1CC[C@@H]2[C@H](COC[C@H](O)CN2C(=O)c2cc(Cl)cc(Cl)c2)O1` yielded an activity change of 9.3%.
Compound `O=C(CSc1nc2ccccc2o1)N1CCN(c2ccccc2)CC1` has an activity change of 0.782%.
With `Cc1cc(NC(=O)CSc2nnc(-c3ccc(Cl)s3)o2)no1` the activity change was -86.8% (active).
`COc1ccc(Cc2nnc(SCC(=O)Nc3ccc(C)c(Cl)c3)[nH]c2=O)cc1` showed an activity change of 6.59%.
In the case of `C/C(=N\NC(=O)c1ccccc1F)c1ccccn1`, the activity change is reported as -91.6% (active).
In the case of `COC(=O)[C@]12CCCCC=C1N(CCC1=CCCCC1)C(=O)[C@H](CC(=O)NCC1CCCCC1)C2`, the activity change is reported as -2.3%.
`Cc1cccc(-n2cnc(C(=O)Nc3cccnc3)c2)n1` was tested, and the activity change was 26.5%.
`Cc1ccc(S(=O)(=O)N2CCC(N3CCCCCC3)CC2)cc1` gave an activity change of -10.2%.
For `Cc1cccc(C)c1NC(=O)C(c1ccc(C(F)(F)F)cc1)n1c(=O)c(-c2ccco2)nc2ccccc21` (stereo not given), the activity change was -0.0756%.
`COc1ccc(OC)c(/C=N/NC(=O)c2ccc[n+](CC(=O)c3ccccc3)c2)c1` showed an activity change of -5.56%.
`Oc1ccc(N=Nc2nccs2)c(O)c1` was tested, and the activity change was -77.5% (active).
For `Cc1[nH]c2ccccc2c1C(=O)c1cc([C@H](NC(=O)OC(C)(C)C)C(C)C)sc1N`, the activity change was -28%.
In the case of `O=C(N/N=C/c1ccccc1O)/C(=C/c1ccccc1)CCO`, the activity change is reported as -80.4% (active).
In the case of `Cc1cc(C(=O)N/N=C/c2cc([N+](=O)[O-])cc(C)c2O)n[nH]1`, the activity change is reported as -77.5% (active).
With `O=C(Nc1ccccc1)Oc1cccc2cccnc12` the activity change was -91.9% (active).
For `O=C(COC(=O)Cc1ccc(Br)cc1)Nc1c(F)c(F)c(F)c(F)c1F`, the activity change was 1.31%.
`CNc1[nH]ncc1[N+](=O)[O-]` was tested, and the activity change was -66.5% (active).
Compound `O=C(NCCCc1ccccc1)C(=O)NCC1OCCN1S(=O)(=O)c1ccccc1` (stereo not given) has an activity change of 5.49%.
Compound `Cn1cncc1COC(=O)c1ccc(Cl)cc1` has an activity change of -6.11%.
Compound `O=C1CCC/C(=N\NC(=O)NC2CCCCC2)C1` has an activity change of 4.54%.
For `Cc1cc(OCc2ccc(C(=O)Nc3ccc(C(=O)O)cc3)o2)ccc1Cl`, the activity change was -9.21%.
`CC1CCCCC1NC(=O)COc1ccc(C#N)cc1` (stereo not given) showed an activity change of -10.9%.
With `Cc1cc(NC(=O)CSc2ncc(C(F)(F)F)cc2Cl)no1` the activity change was 1.15%.

Source: PubChem BioAssay AID651725 (National Center for Advancing Translational Sciences (NCATS), 2012)
% is set by controls: 0 for no effect and ±100 for the full control effect.
